About 3,700 (1%) of roughly 360,000 compounds were called active. Not shown: some 2% with an inconclusive outcome.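 Rule for the calls: active = normalized GFP-positive differentiation at or above the plate's own cutoff, the solvent-only control mean plus 3 SD; inconclusive = no clear call, values can overlap the other calls; inactive = the rest.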 The sample as a whole holds a higher share of actives than the screen did.

A short description of this test: HoxA9-arrested leukemia cell differentiation promoters – flow cytometry, MLPCN library, primary screen (AID 624256).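 For GFP+ MAC1+ double positive: cells exposed to compound for four days before flow analysis.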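 For normalized GFP-positive differentiation: cells exposed to compound for four days before flow analysis; 0% = DMSO wells and 100% = fulvestrant positive control at 5 µM.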 Conditions: ER-HoxA9 myeloid progenitors, lysozyme-GFP differentiation, at 10 µM; GFP+ MAC1+ double positive: measured here: differentiation confirmed by MAC1 staining, stronger effect = higher value; normalized GFP-positive differentiation: stronger effect = higher value.
`O=[N+]([O-])c1ccc(CN2CC(N3CC=CC3)CS2(=O)=O)cc1` (stereo unspecified): the GFP+ MAC1+ double positive is 0.8% and the outcome was inactive.

In the case of `COCCNc1ncnc2c1ncn2[C@H]1CN(CCN2CCOCC2)C[C@@H](CO)O1`, the GFP+ MAC1+ double positive turned out to be 1.1% and the compound was called inactive.

For `COCCNC(=O)C1C(=O)Nc2ccccc2C(=O)N1c1ccc2c(c1)OCCO2` (stereo unspecified), the GFP+ MAC1+ double positive is 3.1% and the result was inactive.

On to `CC(OC(=O)c1ccc(Cl)cc1O)C(=O)NCCC1=CCCCC1` (stereo unspecified), for which the GFP+ MAC1+ double positive was 0.3% and the compound was called inactive.

Consider `Cc1ccc(-c2nc(C#N)c(NCCCn3ccnc3)o2)cc1`, for which the GFP+ MAC1+ double positive was 2.5% and the normalized GFP-positive differentiation was 10.9% (active).

Take `O=C(Nc1cccc(F)c1)c1cc(-c2ccco2)nc2ccccc12`: the GFP+ MAC1+ double positive was determined as 0.5% and the outcome was inactive.

As to `COc1cc2[nH]c(O)c(C=O)c2cc1OC`, the GFP+ MAC1+ double positive is 0.7% and the compound was classed as inactive.

As for `CCOC(=O)c1ccn(S(=O)(=O)c2ccc(C)cc2)c1-c1ccccc1`, the GFP+ MAC1+ double positive turned out to be 1.4% and the compound was classed as inactive.

With `Cc1ccc(C(=O)Cc2nnc(C)s2)cc1`, the GFP+ MAC1+ double positive came to 0.7% and the normalized GFP-positive differentiation is 113% (active).

On to `CCOC(=O)[C@]12CCCC=C1N(CCC1=CCCCC1)C(=O)[C@H](CC(=O)N1CCOCC1)C2`, for which the GFP+ MAC1+ double positive worked out at 4.8% and the call was inactive.

As for `CCOc1ccc(-c2noc(CCC(=O)NC3CCCC3)n2)cc1OC`, the GFP+ MAC1+ double positive came out at 0.3% and the outcome was inactive.

Take `CCCCCCCNC(=O)C1(CC2CC(c3cccc(Br)c3)=NO2)CCN(C(=O)c2cc(OCC)c(OCC)c(OCC)c2)CC1` (stereo unspecified): the GFP+ MAC1+ double positive stood at 7.1% and the normalized GFP-positive differentiation is 26.1% (active).

In the case of `N#Cc1ccc(-c2nc3c(Cl)cc(C(F)(F)F)cn3c2Cc2ccccc2C(F)(F)F)cc1`, the GFP+ MAC1+ double positive came out at 1.3% and the compound was classed as inactive.

On to `Cc1c(-c2ccccc2)cn2c1-c1ccc(C)n1CC2`, for which the GFP+ MAC1+ double positive was 1.4% and the normalized GFP-positive differentiation is 31.7% (active).

Take `CC1=C(C(=O)N(C(C)C)C(C)C)CC(CC(=O)NCC2CCCCC2)C(=O)N1Cc1ccccc1` (stereo unspecified): the GFP+ MAC1+ double positive is 0.3% and the result was inactive.

For the compound `COc1ccc(S(=O)(=O)N2CCOCC2)cc1C(=O)NC1CCCCC1`, the GFP+ MAC1+ double positive came to 0.6% and the result was inactive.

With `CCCCN(CC)CCNC(=O)c1[nH]c(C)c(C(C)=O)c1C`, the GFP+ MAC1+ double positive was determined as 2.2% and the normalized GFP-positive differentiation is 13.8% (active).

Take `O=[N+]([O-])c1ccccc1Nc1ccc(O)cc1`: the GFP+ MAC1+ double positive was 0.4% and the outcome was inactive.

Turning to `CN1C(=O)[C@H]2[C@@H](C3CC3)N3C(=O)CN(Cc4ccccc4)C(=O)[C@@]3(C)[C@H]2C1=O`, the GFP+ MAC1+ double positive came to 1.6% and the outcome was inactive.

With `Cc1nc(Nc2ccccc2F)c2nnn(Cc3ccccc3Cl)c2n1`, the GFP+ MAC1+ double positive is 0.5% and the compound was classed as inactive.

With `CC(=O)c1c(C)[nH]c(C(=O)NCc2ccc(C)cc2)c1C`, the GFP+ MAC1+ double positive came out at 1.3% and the call was inactive.

For the compound `CC(C)Nc1nc(NCCOc2ccccc2Cl)c2sccc2n1`, the GFP+ MAC1+ double positive was determined as 1% and the result was inactive.

As for `Cc1cc(=O)oc2c1c(C)nn2-c1ccc(Cl)cc1`, the GFP+ MAC1+ double positive stood at 0.3% and the call was inactive.

Consider `Cc1ccccc1-c1nc(NC(C)C)nc2cc(-c3ccccc3)sc12`, for which the GFP+ MAC1+ double positive came to 0.6% and the compound was called inactive.

As for `COc1cc(NC(=O)c2cccs2)ccc1NC(=O)c1ccccc1Cl`, the GFP+ MAC1+ double positive is 0.6% and the result was inactive.

For the compound `Cc1ccc(CSCC2Nc3ccc(C(=O)N4CCN(c5ccc(F)cc5)CC4)cc3NC2=O)cc1` (stereo unspecified), the GFP+ MAC1+ double positive stood at 1.7% and the call was inactive.

For `CCOC(=O)C1=C(CN2CCc3ccccc32)NC(=O)NC1c1cc(C)ccc1C` (stereo unspecified), the GFP+ MAC1+ double positive was 0.5% and the result was inactive.

For `CCCCCNC(=O)C1C(=O)Nc2ccccc2C(=O)N1C(C)(C)C` (stereo unspecified), the GFP+ MAC1+ double positive turned out to be 0.8% and the compound was called inactive.

In the case of `Cc1ccc(C)c(S(=O)(=O)N2CCN(c3ncnc4sccc34)CC2)c1`, the GFP+ MAC1+ double positive came to 2.8% and the normalized GFP-positive differentiation was 41.1% (active).

For `COc1cc(/C=C2/C(=O)NN(c3cccc(Cl)c3)C2=O)cc(Br)c1O`, the GFP+ MAC1+ double positive was found to be 11.4% and the normalized GFP-positive differentiation is 287% (active).

As to `COc1ccc(-c2cc3c(c4c2ccn4C)C2CCC3C2)cn1` (stereo unspecified), the GFP+ MAC1+ double positive was determined as 1.4% and the compound was called inactive.

On to `COC(=O)C1C(=O)c2c([nH]c(C(=O)OCCSC)c2C)CC1C` (stereo unspecified), for which the GFP+ MAC1+ double positive was 3.1% and the outcome was inactive.

On to `CCc1nc2c(OCCOc3ccc(F)cc3)cccn2c1N(C)C(=O)c1ccccc1F`, for which the GFP+ MAC1+ double positive amounted to 0.6% and the call was inactive.

`CN(C(=O)CN1CCN(c2cc(-c3ccc(OCc4ccccc4)cc3)ncn2)CC1)c1ccccc1`: the GFP+ MAC1+ double positive is 1.4% and the result was inactive.

Regarding `CCOc1ccc(CC(=O)NCCS(=O)(=O)N2CCN(c3ccccc3)CC2)cc1`, the GFP+ MAC1+ double positive worked out at 0.6% and the compound was called inactive.

With `CC(=O)C1=C(C)NC(C)=C(C(C)=O)C1c1cn(-c2ccccc2)nc1-c1cccs1`, the GFP+ MAC1+ double positive was 0.7% and the result was inactive.

On to `CCCCc1c(-c2ccc(Br)cc2)ncn1CCc1ccccc1OC`, for which the GFP+ MAC1+ double positive came to 2.9% and the result was inactive.

For `O=C(C(=O)N1CCC(c2ccccc2)CC1)c1ccccc1`, the GFP+ MAC1+ double positive is 2.1% and the compound was called inactive.

As for `N#C/C(=C/c1ccc(N2CCOCC2)o1)C(=O)N1CCOCC1`, the GFP+ MAC1+ double positive was determined as 0.4% and the outcome was inactive.

On to `CCN(CC)S(=O)(=O)c1ccc(N2CCCC2)c(NC(=O)c2ccc([N+](=O)[O-])o2)c1`, for which the GFP+ MAC1+ double positive is 5.1% and the normalized GFP-positive differentiation was 56% (active).

Consider `Cc1cc(=O)oc2c3c(cc(OCC(=O)NCC(O)c4ccccc4)c12)OC(C)(C)CC3` (stereo unspecified), for which the GFP+ MAC1+ double positive came out at 7.8% and the call was inactive.

In the case of `Cc1ccc(NC(=O)[C@H](Cc2ccccc2)NC(=O)CC[C@H]2O[C@@H](n3ccc(=O)[nH]c3=O)[C@H](O)[C@@H]2O)cc1C`, the GFP+ MAC1+ double positive amounted to 0.8% and the result was inactive.

On to `Nc1ccc(C(=O)Nc2ccccc2N)cc1`, for which the GFP+ MAC1+ double positive came to 1.3% and the normalized GFP-positive differentiation was 21.2% (active).

(Values after PubChem BioAssay AID624256 (NMMLSC, 2012).)
